Test results: PubChem BioAssay (NCI)
The panel holds about 83,000 compounds, 20% with a hit somewhere; the sample as a whole holds those more often.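 Each cell line was grown in a 96-well plate and treated with one concentration of compound for 48 hours. Values below 10 were considered active.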 A number with no mark means an inactive call. Calls of active or inactive are those of the source.

These compounds were tested on SN12C renal (assay: NCI-60 one-dose screen, 48 h (100 = growth as untreated, 0 = no growth, -100 = all killed)). Conditions: 10 µM unless noted.

| Compound | growth |
| --- | --- |
| COc1ccc(-c2nc(N=Nc3c(O)[nH]c4ccccc34)nc(N3CCOCC3)c2C#N)cc1 | 73.3% |
| COc1cc2nc(-c3ccc(C(F)(F)F)cc3)cc(OCCN3CCCC3)c2cc1OC | 72.2% |
| NC(=S)N/N=C(/c1ccccc1)c1ccccc1N | 85% |
| C=C(C)[C@@H]1CC[C@]2(C=O)CC[C@]3(C)[C@H](CC[C@@H]4[C@@]5(C)CCCNC(C)(C)[C@@H]5CC[C@]43C)[C@@H]12 | 74.1% |
| CCCNC(=O)Oc1ccc(/C(=C(\C)c2ccccc2)c2ccc(OCCN3CCCCC3)cc2)cc1 | 71.4% |
| CCOC(=O)Oc1c(OC)cc(C(=O)O[C@@H]2C[C@@H]3CN4CCc5c([nH]c6cc(OC)ccc56)[C@H]4C[C@@H]3[C@H](C(=O)OC)[C@H]2OC)cc1OC | 60% |
| COc1ccc(OC)c(/C=C/[C@H]2O[C@@H](C)[C@H](O)[C@@H]2O)c1 | 106% |
| CCC(=O)c1ccc(O)c(OC)c1 | 94.9% |
| Clc1cc(Cl)cc(N2N=C(c3cccc(Nc4ccncc4)c3)CC2c2ccccc2)c1 (stereo unspecified) | 71.4% |
| Fc1cc(C2=NNC(c3ccc[nH]3)C2)ccc1-n1ccc(C(F)(F)F)n1 (stereo unspecified) | 85.6% |
| Clc1nc(Nc2ccccc2)nc(Nc2ccccc2)n1 | 95.9% |
| Cn1c(=O)c2[nH]c(CCCc3nc4c([nH]3)c(=O)n(C)c(=O)n4C)nc2n(C)c1=O | 103% |
| C=C1C(=O)O[C@H]2[C@H]1CC/C(COC(=O)NCCc1c[nH]c3ccc(Cl)cc13)=C\CC[C@@]1(C)O[C@@H]21 | -70.1% (active) |
| Cc1[nH]c(C(=O)Nc2ccccc2OCc2cccc(C(=O)NCCN)c2)c(Cl)c1Cl | 58% |
| COc1cc2oc(-c3cccc(C(=O)Nc4ccc(Cl)cc4)c3)cc(=O)c2c(OC)c1OC | 33.2% |
| O=C(Nc1nc2ccc(S(=O)(=O)Nc3ccc(C4(C(F)(F)F)CC4)cc3)cc2[nH]1)c1cnccn1 | 44.9% |
| CCCCCCCCCCN=C(N)N=C(N)N | 9.21% (active) |
| CC(C)NC(=O)N1C(=O)CCC1NNC(=O)c1ccc([N+](=O)[O-])cc1 (stereo unspecified) | 102% |
| N#Cc1cc(-c2nc3ccccc3s2)c(=O)n(NS(=O)(=O)c2ccc(Cl)cc2)c1N | 97.8% |

| Compound | growth |
| --- | --- |
| O=C1c2ccccc2-c2c1c1c(NCCCO)nc3ccccc3c1n2Cc1ccccc1 | 18.6% |
| COC(=O)N[C@H]1CCc2cc(OC)c(OC)c(OC)c2-c2ccc(SC)c(=O)cc21 | 23.9% |
| COc1nccnn1 | 97.1% |
| Cc1ccc(C(=O)Nc2ccccc2C(=O)N/N=C(\c2ccccc2)c2ccccn2)cc1 | 28.9% |
| CCCCN(CCCC)CCc1c(C)cc(C)c(CCN(CCCC)CCCC)c1O | 22.9% |
| Nc1cc(N)c2cccnc2c1O | 55.5% |
| CN1CCCC1=Nc1ccccc1 | 95.5% |
| COc1ccc(CNC(=O)COc2ccc(/C=N/Nc3nc4ccccc4s3)cc2)cc1 | 30.8% |
| O=C1OC(=O)C2C1CC=CC2c1ccccc1 (stereo unspecified) | 87.6% |
| COc1ccc(CC(C)=C(c2ccc(OCCN(C)C)cc2)c2ccc(OCCN(C)C)cc2)cc1 | 75.2% |
| O=C(N=Nc1c(O)[nH]c2ccc(F)cc12)c1cc2ccccc2[nH]1 | 91.2% |
| O=S(=O)(NCCNc1nccc(-c2c(-c3cccc(F)c3)nc3occn23)n1)c1cccc2ccccc12 | 47.6% |
| O=S(=O)(c1ccc(N/N=C\c2ccccc2)cc1)c1ccc(N/N=C/c2ccccc2)cc1 | 64.9% |
| CCOc1ccc(/C=N/Nc2cc(C)nc3ccc(Cl)cc23)cc1 | -26% (active) |
| CC(C)Cc1ccc(C(C)C(=O)NCc2c[nH]c3ccc(Cl)cc23)cc1 (stereo unspecified) | 94% |
| COc1ccccc1OCC(=O)N1CCCCCC1 | 103% |
| Nc1nc(SN=Nc2ccc(S(N)(=O)=O)cc2)c2[nH]cnc2n1 | 24.2% |
| COc1ccc(C2CC(n3nnnc3-c3ccccc3)=NN2)cc1 (stereo unspecified) | 78.1% |
| CC(c1ccccc1)n1ccnc1CO (stereo unspecified) | 102% |

These compounds were tested on UO-31 renal in the same assay as above. Conditions: 10 µM unless noted.

| Compound | growth |
| --- | --- |
| COc1ccc(-c2nc(N=Nc3c(O)[nH]c4ccccc34)nc(N3CCOCC3)c2C#N)cc1 | 84.8% |
| COc1cc2nc(-c3ccc(C(F)(F)F)cc3)cc(OCCN3CCCC3)c2cc1OC | 54.2% |
| NC(=S)N/N=C(/c1ccccc1)c1ccccc1N | 62.8% |
| C=C(C)[C@@H]1CC[C@]2(C=O)CC[C@]3(C)[C@H](CC[C@@H]4[C@@]5(C)CCCNC(C)(C)[C@@H]5CC[C@]43C)[C@@H]12 | 69% |
| CCCNC(=O)Oc1ccc(/C(=C(\C)c2ccccc2)c2ccc(OCCN3CCCCC3)cc2)cc1 | 46.5% |
| CCOC(=O)Oc1c(OC)cc(C(=O)O[C@@H]2C[C@@H]3CN4CCc5c([nH]c6cc(OC)ccc56)[C@H]4C[C@@H]3[C@H](C(=O)OC)[C@H]2OC)cc1OC | 80.2% |
| COc1ccc(OC)c(/C=C/[C@H]2O[C@@H](C)[C@H](O)[C@@H]2O)c1 | 91.5% |
| CCC(=O)c1ccc(O)c(OC)c1 | 101% |
| Clc1cc(Cl)cc(N2N=C(c3cccc(Nc4ccncc4)c3)CC2c2ccccc2)c1 (stereo unspecified) | 62% |
| Fc1cc(C2=NNC(c3ccc[nH]3)C2)ccc1-n1ccc(C(F)(F)F)n1 (stereo unspecified) | 52.1% |
| Clc1nc(Nc2ccccc2)nc(Nc2ccccc2)n1 | -80.6% (active) |
| Cn1c(=O)c2[nH]c(CCCc3nc4c([nH]3)c(=O)n(C)c(=O)n4C)nc2n(C)c1=O | 102% |
| C=C1C(=O)O[C@H]2[C@H]1CC/C(COC(=O)NCCc1c[nH]c3ccc(Cl)cc13)=C\CC[C@@]1(C)O[C@@H]21 | -99.7% (active) |
| Cc1[nH]c(C(=O)Nc2ccccc2OCc2cccc(C(=O)NCCN)c2)c(Cl)c1Cl | 75% |
| COc1cc2oc(-c3cccc(C(=O)Nc4ccc(Cl)cc4)c3)cc(=O)c2c(OC)c1OC | 23.2% |
| O=C(Nc1nc2ccc(S(=O)(=O)Nc3ccc(C4(C(F)(F)F)CC4)cc3)cc2[nH]1)c1cnccn1 | 40.3% |
| CCCCCCCCCCN=C(N)N=C(N)N | 43.1% |
| CC(C)NC(=O)N1C(=O)CCC1NNC(=O)c1ccc([N+](=O)[O-])cc1 (stereo unspecified) | 92% |
| N#Cc1cc(-c2nc3ccccc3s2)c(=O)n(NS(=O)(=O)c2ccc(Cl)cc2)c1N | 70.4% |

| Compound | growth |
| --- | --- |
| O=C1c2ccccc2-c2c1c1c(NCCCO)nc3ccccc3c1n2Cc1ccccc1 | -40.9% (active) |
| COC(=O)N[C@H]1CCc2cc(OC)c(OC)c(OC)c2-c2ccc(SC)c(=O)cc21 | 44.5% |
| COc1nccnn1 | 100% |
| Cc1ccc(C(=O)Nc2ccccc2C(=O)N/N=C(\c2ccccc2)c2ccccn2)cc1 | 3.57% (active) |
| CCCCN(CCCC)CCc1c(C)cc(C)c(CCN(CCCC)CCCC)c1O | 28.4% |
| Nc1cc(N)c2cccnc2c1O | 56.5% |
| CN1CCCC1=Nc1ccccc1 | 92.2% |
| COc1ccc(CNC(=O)COc2ccc(/C=N/Nc3nc4ccccc4s3)cc2)cc1 | 60.7% |
| O=C1OC(=O)C2C1CC=CC2c1ccccc1 (stereo unspecified) | 88.9% |
| COc1ccc(CC(C)=C(c2ccc(OCCN(C)C)cc2)c2ccc(OCCN(C)C)cc2)cc1 | 60.6% |
| O=C(N=Nc1c(O)[nH]c2ccc(F)cc12)c1cc2ccccc2[nH]1 | 76.2% |
| O=S(=O)(NCCNc1nccc(-c2c(-c3cccc(F)c3)nc3occn23)n1)c1cccc2ccccc12 | 15.9% |
| O=S(=O)(c1ccc(N/N=C\c2ccccc2)cc1)c1ccc(N/N=C/c2ccccc2)cc1 | 88.3% |
| CCOc1ccc(/C=N/Nc2cc(C)nc3ccc(Cl)cc23)cc1 | 47.6% |
| CC(C)Cc1ccc(C(C)C(=O)NCc2c[nH]c3ccc(Cl)cc23)cc1 (stereo unspecified) | 65.4% |
| COc1ccccc1OCC(=O)N1CCCCCC1 | 92% |
| Nc1nc(SN=Nc2ccc(S(N)(=O)=O)cc2)c2[nH]cnc2n1 | 22.5% |
| COc1ccc(C2CC(n3nnnc3-c3ccccc3)=NN2)cc1 (stereo unspecified) | 35.3% |
| CC(c1ccccc1)n1ccnc1CO (stereo unspecified) | 95.4% |
